Screening results: PubChem BioAssay, Broad Institute
Tg IFNy HTS – T. gondii growth inhibition with IFN-gamma, primary screen, cell-based; activity change, negative = inhibition, % (no concentration beside the values); hit rate 3.8% among 69,000; Toxoplasma gondii growth in IFN-gamma-treated host cells; stronger effect = lower value; in the data active means activity change below about -70%, passing the limit was not always enough;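 further: host cells are HeLa cells infected with Toxoplasma gondii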
* hit, by the source's call; ! = a repeat was not active. This excerpt belongs to a sample that is enriched for hits.

Results for CC(=O)N1CCC2(CC1)CN(C(=O)c1nc(Cl)sc1C(C)C)C2 ?
Tg IFNy HTS: -1

How did O=C(CC(SC(=O)c1ccccc1)c1ccc(Cl)cc1)c1ccccc1 (stereo not given) do in these assays?
Tg IFNy HTS: 50

Results for CC(=O)N1CCCC(CNC(=O)Nc2nnc(-c3cccs3)s2)C1 (stereo not given) ?
Tg IFNy HTS: 18

How did COc1cc(N2CCC3(CC2)CN(C)C(=O)CO3)ncn1 do in these assays?
Tg IFNy HTS: 4

How did COc1ccc(OCc2nn3c(-c4cccs4)nnc3s2)cc1 do in these assays?
Tg IFNy HTS: -69

How did O=C(c1c(O)cccc1O)N1CCCC(OCc2cccnc2)C1 (stereo not given) do in these assays?
Tg IFNy HTS: 6

What do the screens show for `CC(C)CS(=O)(=O)N1CCC2(CC1)CC(CC(=O)NCC1CC1)c1ccccc12` (stereo not given)?
Tg IFNy HTS: -14

Results for COc1ccc(C2(NC(=O)Cc3cn(C)c(=O)c4ccccc34)CCCC2)cc1 ?
Tg IFNy HTS: -4

What do the screens show for `CCCc1ccc(S(=O)(=O)N2CCc3nc(-c4ccc(OCC)cc4)sc3C2)cc1`?
Tg IFNy HTS: 102

How did CN(C)CC/C=C1\c2ccccc2Sc2ccc(Cl)cc21 do in these assays?
Tg IFNy HTS: -77*!

What do the screens show for `COc1ccc2cc(C3CN(c4ncnc5[nH]ccc45)CCO3)ccc2c1` (stereo not given)?
Tg IFNy HTS: 131

What do the screens show for `COc1ccc2c(c1)NC1(CCN(C(=O)c3ccc(Br)o3)CC1)c1cccn1-2`?
Tg IFNy HTS: -79*

Results for Cc1oc(-c2ccccc2)nc1Cn1nnc(-c2nc(-c3ccc(Cl)c(F)c3)no2)c1C ?
Tg IFNy HTS: 13

How did Cc1cccc(-c2nc(C)c(CCNS(=O)(=O)c3ccc(I)cc3)s2)c1 do in these assays?
Tg IFNy HTS: inactive

How did O=c1c(O)c(-c2ccc(O)c(O)c2)oc2cc(O)cc(O)c12 do in these assays?
Tg IFNy HTS: -78*!

What do the screens show for `COc1cccc(-c2nc3c(s2)CN(S(=O)(=O)c2ccc(C(C)C)cc2)CC3)c1`?
Tg IFNy HTS: -37

Results for COc1ccccc1Nc1nnns1 ?
Tg IFNy HTS: 12

How did Cc1cc(C(=O)NC(Cn2ccnc2)C(C)(C)C)nc(N2CCCCC2)n1 (stereo not given) do in these assays?
Tg IFNy HTS: -32

How did O=C(O)c1cncc(-c2cccc(-c3ccn[nH]3)c2)c1 do in these assays?
Tg IFNy HTS: 88

What do the screens show for `Cc1cnn(Cc2nc(-c3ccc(NC(=O)c4cccs4)cc3)oc2C)c1`?
Tg IFNy HTS: -76*

Results for CC(C)(C)c1cc(C2=NNC(O)(C(F)(F)F)C2)c2c(c1)C(C)(C)CC2 (stereo not given) ?
Tg IFNy HTS: -100*

Results for CCOc1ccc2nc(SCC(=O)c3ccc(F)cc3)sc2c1 ?
Tg IFNy HTS: -79*

What do the screens show for `CC(=O)Nc1cccc(NC(=O)C(=O)NCCc2sc(-c3ccc(F)cc3)nc2C)c1`?
Tg IFNy HTS: 25

Results for Cc1ccc(S(=O)(=O)NC(=O)c2ccccc2)cc1 ?
Tg IFNy HTS: -23

Results for COc1cc2c(cc1OC)C(c1c(-c3ccccc3)noc1C)=NCC2 ?
Tg IFNy HTS: -38

Results for CCOc1ccc(NS(=O)(=O)c2ccc(NC(=O)c3cccs3)cc2)cc1 ?
Tg IFNy HTS: 2

How did Cc1nc2ncc(-c3cc(NCc4ccccn4)nc4[nH]ccc34)cc2[nH]1 do in these assays?
Tg IFNy HTS: -1

What do the screens show for `Cc1ccc(-n2c(SCc3nc(-c4ccc(Cl)cc4)oc3C)nc3c(=O)[nH]cnc32)cc1`?
Tg IFNy HTS: -16

How did C=CCN1CCO[C@H]2CN(S(=O)(=O)Cc3ccccc3)CC[C@@H]2C1 do in these assays?
Tg IFNy HTS: -2

Results for Clc1ccc(-n2ncc3c(NC4CCCCCCCCCCC4)ncnc32)cc1 ?
Tg IFNy HTS: 11

How did COc1ccc(OCC(=O)N2CCC3(CC2)Nc2cc(OC)ccc2-n2cccc23)cc1 do in these assays?
Tg IFNy HTS: 18

Results for COCc1ccc2ccccc2c1-c1ccc(C(=O)N(C)C)cc1 ?
Tg IFNy HTS: 0

How did CSc1sc(NC(=O)Nc2cccc(C(F)(F)F)c2)cc1C#N do in these assays?
Tg IFNy HTS: -2

How did COc1cc2c(cc1OC(C)C)[C@H](c1ccc(Cl)cc1)N(c1ccc(N(C)CC3CCC(N4CCN(C)C(=O)C4)CC3)cc1)C(=O)C2 (stereo not given in full) do in these assays?
Tg IFNy HTS: -79*

Results for CCOc1ccc(C(=O)Nc2ccc3c(c2)CCC(=O)N3CC(C)C)cc1 ?
Tg IFNy HTS: -82*

Results for O=C(Nc1ccc(-c2nc(-c3ccccc3)co2)cc1)Nc1cccc(F)c1 ?
Tg IFNy HTS: 31

What do the screens show for `Clc1ccc(Nc2nc3nonc3nc2Nc2ccc(Cl)cc2)cc1`?
Tg IFNy HTS: -103*

What do the screens show for `CCCn1cnnc1CNCC(=O)Nc1cnccn1`?
Tg IFNy HTS: 5

How did Nc1[nH]nc2nc3ccccc3nc12 do in these assays?
Tg IFNy HTS: 9

Results for CC(C)(C)C(=O)N1C[C@@H]2c3nc(NCC4CC4)ncc3CS(=O)(=O)[C@H]2C1 ?
Tg IFNy HTS: -6

Results for CCc1nn(C)c(NC(=O)Cc2nnn(C(C)C)n2)c1C ?
Tg IFNy HTS: -3

Results for O=C(C1CCCN(C2CCN(CCCc3ccccc3)CC2)C1)N1CCCC1 (stereo not given) ?
Tg IFNy HTS: -9

What do the screens show for `O=C(c1ccco1)N1CCC2(CC1)Nc1ccccc1-n1cccc12`?
Tg IFNy HTS: 10

What do the screens show for `CCOC1COC2(CCN(C(=O)c3cccn3C)CC2)C1` (stereo not given)?
Tg IFNy HTS: -43

What do the screens show for `COc1ccc(S(=O)(=O)N2C[C@@H](N)[C@H](c3cn(C)c4cnccc34)C2)cc1`?
Tg IFNy HTS: 13

How did Cc1oc(-c2ccc(C(=O)NCCc3ccco3)cc2)nc1CN1CCc2ccccc21 do in these assays?
Tg IFNy HTS: -64

What do the screens show for `O=C(Nc1ccc(CN2CCOCC2)cc1)c1cc2ccccc2o1`?
Tg IFNy HTS: inactive

What do the screens show for `CC(NC(=O)c1ccc(Cn2cccn2)cc1)c1ccc2c(c1)CCC2` (stereo not given)?
Tg IFNy HTS: 49

Results for CCOc1ccc(-c2nc3c(s2)CN(S(=O)(=O)c2ccc(F)cc2)CC3)cc1 ?
Tg IFNy HTS: 43

What do the screens show for `CO[C@@H]1CN(C)C(=O)c2cc(NC(=O)C3CCCCC3)ccc2OC[C@@H](C)N(Cc2cccnc2)C[C@H]1C`?
Tg IFNy HTS: 1

How did CN(C)CCN(Cc1cccnc1)Cc1cncn1Cc1ccccc1 do in these assays?
Tg IFNy HTS: 14

What do the screens show for `CCc1ccccc1S(=O)(=O)N1CCc2nc(-c3cccc(OC)c3)sc2C1`?
Tg IFNy HTS: -91*

What do the screens show for `CCCCOc1cc(C(F)(F)F)nc2ccc(CSc3nc4ccccc4[nH]3)cc12`?
Tg IFNy HTS: -86*

How did Cc1[nH]nc(CCC(=O)N2CCCC(O)(CO)CC2)c1C (stereo not given) do in these assays?
Tg IFNy HTS: -3

How did O=C(O)c1c2c(nc3ccccc13)CSc1ccc(Cl)cc1-2 do in these assays?
Tg IFNy HTS: 23
